Assay outcomes deposited in PubChem by Broad Institute.
aSyn UTR act: Activators via SNCA 5'UTR binding, MLPCN; 7.1% of 300,000 active; alpha-synuclein 5'UTR reporter, activators screen; activity score, % (tested at 7.5 µM), hits read low; in the data active = activity score below about -60%
Active calls of the source: *. Not all results are given here.

SMILES | aSyn UTR act
COc1ccc(-c2nc3c(n2O)CCc2c-3no[n+]2[O-])cc1 | -131*
C/C(=N\NC(=O)c1csc(C)c1C)c1ccc(C)s1 | -93*
O=C(Nc1ccc(NC(=O)c2cccs2)cc1Cl)c1ccco1 | -154*
O=C(OC(c1ccccc1)c1nccc2ccccc12)c1cccc([N+](=O)[O-])c1 (configuration not stated) | -79*
CC(=O)C(Sc1nn(C)c(=S)s1)C(=O)Nc1ccccc1 (configuration not stated) | -99*
c1ccc2nc(-c3ccc4c(c3)OCO4)ccc2c1 | -81*
Cc1ccc(NC(=O)c2ccc3ccccc3n2)cc1S(=O)(=O)N(C)C | -121*
Nc1c(-c2ccccn2)cnn1-c1nc(-c2ccc(F)cc2)cs1 | -79*
O=Nc1c2nc3ccccc3n(O)c-2c2ccccc12 | -129*
O=[N+]([O-])c1nn(-c2ccc3c(c2)OCCO3)n(O)c1=NC1CCCCCC1 | -91*
CSC1=NC(=O)/C(=C/c2ccc(SC)cc2)S1 | -81*
CCCCN1C=CC(=C2C(=O)c3ccccc3C2=O)C=C1 | 98
CC(=O)C1CCCN(C(=O)c2ccc3oc(CCc4ccccc4)nc3c2)C1 (configuration not stated) | -94*
Brc1cccc2sc(N3CCCC3)nc12 | -75*
O=C(NNC(=O)c1cc2ccccc2cc1O)c1cccs1 | -193*
COc1ccc(CCN2CCC(Nc3nc4ccccc4n3Cc3ccc(F)cc3)CC2)cc1 | 103
CCCCc1nnc(NC(=O)c2oc3ccccc3c2C)s1 | -96*
COc1ccc(NC(=O)c2cc([N+](=O)[O-])ccc2O)cc1 | 85
Cc1c(C(=O)Nc2ccccn2)oc2ccccc12 | -259*
COc1ccccc1N1CCN(/N=C/c2cccc(Cl)c2)CC1 | -196*
Clc1ccc2nc(CSCc3ccccc3)cn2c1 | -167*
O=c1[nH]c2ccccc2nc1/C=C/c1ccc(F)cc1 | -139*
COC(=O)c1c(-c2ccccc2)csc1NC(=O)c1ccco1 | -168*
CCN1CCN(Cc2ccc(NC(=O)Nc3ccccc3Cl)cc2)CC1 | -87*
Cc1ccc(C)c(NC(=S)NNC(=O)c2csc(C)c2C)c1 | -92*
SMILES | aSyn UTR act
Cc1ccc(SCC(=O)Nc2cccc(C)c2)cc1 | -135*
O=C(Nc1ccc2c(c1)OCO2)c1cc(C2CC2)on1 | -148*
S=C(N/N=C/c1ccc2ncccc2c1)Nc1cccnc1 | 59
Cc1ccc2cc3cc(C(=O)NC4CC4)oc3nc2c1 | -134*
CC(NS(=O)(=O)c1cccc(Cl)c1)C(=O)Nc1ccc(-c2nc3ccccc3s2)cc1 (configuration not stated) | -139*
COc1cc(Cl)ccc1OCc1cc(C(=O)N2C[C@H]3CC[C@H]2C3)no1 | -130*
O=C(N/N=C/c1ccccc1[N+](=O)[O-])C(=O)N1CCCC1 | -72*
C/C(=N/N=C(/C)c1cccs1)c1cccs1 | -119*
CN(C)C(=S)Nc1nc2ccccc2s1 | -137*
N#Cc1cn(-c2ccccc2)nc1-c1ccco1 | -147*
O=C(CSc1nnnn1-c1ccc(Cl)cc1)NC(=O)Nc1ccc2c(c1)OCCO2 | -184*
COC(=O)c1c(-c2ccc(F)cc2)csc1NC(=O)c1ccco1 | -129*
CCc1ccc(NC(=S)Nc2cccc(OC)c2)cc1 | -109*
CCCc1cc2c(=O)c(-c3ccc4c(c3)OCCO4)coc2cc1OS(C)(=O)=O | -222*
CCOc1ccc(NC2=C(Cl)C(=O)N(C3CCCCC3)C2=O)cc1 | -102*
CC(C)NC(=O)c1cc(-c2ccc3c(c2)OCO3)on1 | -110*
Cc1ccc(Nc2nc(Nc3ccc(C)cc3)nc(SC3=NCCS3)n2)cc1 | -95*
O=C(O)c1cc(N/N=C/c2cccs2)ccc1Cl | -253*
Cc1ccc(-c2cc(-c3ccccc3[N+](=O)[O-])[nH]n2)c(O)c1 | -343*
Cc1ccc(C(=O)COC(=O)c2cccc(NC(=O)c3ccc([N+](=O)[O-])cc3[N+](=O)[O-])c2)cc1 | -162*
O=C(NCc1ccccn1)Nc1cccc(Cl)c1 | -177*
COc1cc2c(cc1NC(=O)Cc1ccc(C)cc1)oc1ccccc12 | -130*
COC(=O)c1ccc(S(=O)(=O)N2CCc3ccccc32)cc1 | -96*
COc1ccc(NC(=O)N2CCCC(c3nc(-c4ccc(OC)cc4)no3)C2)cc1 (configuration not stated) | -94*
O=C(c1ccc2ccccc2c1)N1CCc2ccccc21 | -100*
SMILES | aSyn UTR act
CCN(CC)c1nc(Nc2ccc(Cl)cc2)nc(OCC#N)n1 | 70
O=C(Nc1ccc(F)cc1)NC1CCCCC1 | -111*
COc1ccc(CSc2nnc(SCc3ccc([N+](=O)[O-])cc3)s2)cc1 | -122*
c1ccc(-c2nnc(N3CCOCC3)nc2-c2ccccc2)cc1 | -73*
COc1cc(-c2cc(C(=O)Nc3nc4ccccc4s3)c3ccccc3n2)cc(OC)c1OC | -65*
OCc1cn(-c2ccccc2)nc1-c1cc2ccccc2o1 | -179*
CCN1/C(=C/C=C/C=C/c2sc3ccccc3[n+]2CC)Sc2ccccc21 | 126
COc1cc(/C=C2\C=CC(=O)O2)cc(OC)c1 | -65*
CCc1ccc(O)c(N=Cc2ccccc2O)c1 | -70*
COc1cccc2cc(-c3nc4ccccc4o3)c(=O)oc12 | -169*
N#Cc1nc(-c2ccccc2Cl)oc1N1CCCCC1 | -69*
